# PubChem BioAssay (NCI)
# Compounds without any hit were thinned out: in the full panel of roughly 83,000, 20% have a hit.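 Note: values are percent growth. 100 is the growth of untreated cells, values between 100 and 0 indicate rising inhibition; between -100 and 0 indicates cell death.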 Values without a mark were called inactive. Calls of active or inactive are those of the source. Rule for the calls: active = growth percent below 10; inactive = the rest.
# Tested on: HL-60(TB) leukemia
# Experiment: NCI-60 one-dose screen, 48 h (100 = growth as untreated, 0 = no growth, -100 = all killed)
# Conditions: 10 µM unless noted
row,SMILES,growth
1,Cn1nc(-c2ccccc2)c2c(-c3ccccc3)onc2c1=O,1.23% (active)
2,COc1cc(NC(C)CN(CC(C)C)C(C)C)c2ncccc2c1 (stereo not given),101%
3,CC(=O)Nc1cccc(C2=CC(c3ccc(C)cc3)n3ncnc3N2)c1 (stereo not given),89.9%
4,CCCCNC(=O)Oc1ccc(/C(=C(/C)Cc2ccc(OC)cc2)c2ccc(OCCN3CCCC3)cc2)cc1,43.9%
5,Clc1ccc(-c2nc(-c3ccco3)cn3ccnc23)cc1,102%
6,Cc1ccc(-n2c(C)nn3c(=O)c4c5c(sc4nc23)CN(C)CC5)cc1,96.7%
7,O=C1Nc2ccccc2/C1=C/c1cn(C(=O)c2ccc(Cl)cc2)c2ccccc12,150%
8,C=CCN(CC=C)C(=O)[C@H](CC)[C@@H]1CC[C@@H](C)[C@@H]([C@H](C)[C@@H](O)[C@@H](C)C(=O)[C@H](CC)C2O[C@]3(C=CC(=O)[C@]4(CC[C@@](C)([C@H]5CC[C@](O)(CC)[C@H](C)O5)O4)O3)[C@H](C)C[C@@H]2C)O1 (stereo not given in full),-25.2% (active)
9,Nc1ccc(/C=N/Nc2ccnc3c(O)cccc23)c2cccnc12,17.9%
10,O=C(Nc1nc(-c2ccc(Cl)cc2)cs1)c1cc(O)c(O)c(O)c1,10.4%
11,O=c1cc(SCc2ccccc2)nc[nH]1,82.3%
12,CC1=CC(=O)c2ccccc2C1=O,106%
13,COc1ccc(C/C(C)=C(\c2ccc(Cl)cc2)c2ccc(OCCN3CCCCCC3)cc2)cc1,30.7%
14,O=[N+]([O-])CC(O)c1ccccc1 (stereo not given),99.4%
15,Cc1c(N2CCCCC2)[nH]c2ccccc12,101%
16,O=C1NC(=O)c2c1c1c3ccccc3[nH]c1c1oc3ccc(F)cc3c21,99.5%
17,CCN=C1C=CC(=C(c2ccc(N(C)C)cc2)c2ccc(N(C)C)cc2)c2ccccc21,-9.26% (active)
18,CCCCCCC(=O)C(C)C,101%
19,CCCCC/C=N/Nc1nc(C)cc(=O)[nH]1,108%
20,Cc1cscc(C)c1=S,111%

row,SMILES,growth
1,CCCC1OC(c2ccco2)OCC1CC (stereo not given),102%
2,CCOC(=O)c1cn2ncnc(Oc3ccc(NC(=O)NCCN(C)C)c(Cl)c3)c2c1C,98.6%
3,CCOC(=O)N1CCN(c2nc(Nc3cc(C)[nH]n3)c3ccccc3n2)CC1,26.3%
4,COC(=O)N[C@H]1CCc2cc(OC)c(OC)c(OC)c2-c2ccc(SC)c(=O)cc21,-45.4% (active)
5,O=C1CCCN1C1CCN(Cc2cc3ccccc3[nH]c2=O)c2ccccc21 (stereo not given),95.6%
6,COc1nc2ccccc2cc1-c1nc2c(cnn2-c2ccc(Br)cc2)c(=O)[nH]1,8.57% (active)
7,CCCCS(=O)(=O)Oc1ccc(-c2nc(C)c(C(=O)OCC)s2)cc1C=O,37.7%
8,COc1ccc(C(=O)COc2cccc(/C=C3\CSc4ccccc4C3=O)c2)cc1,-55.5% (active)
9,O=[n+]1ccn([O-])c2ccccc21,118%
10,COC(=O)c1c2c(c(C)[n+]([O-])c1C)C(=O)C=C(NCc1ccc(F)c(F)c1)C2=O,-24% (active)
11,COc1ccc(Nc2cnc3cc(NS(=O)(=O)c4ccc(C)cc4)ccc3n2)cc1,70%
12,N#C/C(=C\c1ccc2c(c1)OCO2)n1nnc2ccccc21,-10.9% (active)
13,COc1ccc(/C=C/C(=O)c2ccc(NC(=O)CSc3nnc(-c4cc(-c5ccccc5)nc5ccccc45)n3-c3ccccc3)cc2)cc1,95.9%
14,COC(=O)[C@]12CC[C@@H](C)[C@H](C)[C@@H]1C1=CC[C@@H]3[C@@]4(C)C(C=O)=C[C@@](C)(COC(=O)c5ccco5)[C@@H]4C(=O)C[C@@]3(C)[C@]1(C)CC2,10.1%
15,CSc1nc2ncncc2[nH]1,91.2%
16,CCCCCCCCCCCCCC(=O)C(C)N (stereo not given),14.6%
17,Cc1ccc(OC(=O)c2ccccc2)cc1,103%
18,CCc1nc(N)nc(N)c1-c1ccc(Cl)cc1,51.3%
19,CCN(CC)CCCCCCCCNc1c2ccc(Cl)cc2nc2ccc(OC)cc12,-53.2% (active)
20,C=C1C(=O)O[C@H]2[C@H]1CC/C(COC(=O)n1ccnc1C)=C\CC[C@@]1(C)O[C@@H]21,83.2%
